Inconclusive results are not listed. Activity calls are given as the source filed them. Calls follow the shape of the dose curve; as a rule, active = well fitted cell-killing curve with a large enough effect; inconclusive = small, poorly fitted or top-dose-only effect, or effect the other way; inactive = flat fitted curve, though single readings scatter.
The compounds below were run on CAOV3 (assay: Primary qHTS to identify gynecologic anti-cancer compounds using libraries of approved drugs and bioactive compounds (AID 1345084; also: nearly all actives have a fitted effect of over 55% in size)). Conditions: Gynecologic cancer cell panel viability, ATPlite luminescence, 48 h; series mostly up to 57.5 µM.
Description: National Center for Advancing Translational Sciences [NCATS] Assay Overview: Chemotherapeutic drug responses vary from cancer to cancer and from patient to patient. These variations could be caused by a number of factors including patient genomic background, tumor mutations, tumor heterogeneity, and aspects of drug treatment. Chemotherapeutic drug resistance is also a common issue and can lead to ineffective treatment and patient death. Here we have profiled the cell killing effects of thousands of compounds to characterize the responses in three gynecological cancers, identify cancer-selective compounds, and understand the diversity of responses to these compounds from pan-cancer suppressors to single cell line selective compounds. In this assay, we screened a 7,914 compound drug library that included approved drug and bioactive compounds in six ovarian, three cervical, and […] placental cancer cell lines using the ATPlite assay for cell viability. […] The cervical cancer cell lines included HeLa, Ca Ski, and C-33 A. The placental cancer cell lines included JEG-3. HEK 293T cells were used as the control cell line to determine the selectivity index. ATPlite is a luminescence based assay reliant on the conversion of a luciferase substrate to light in the presence of ATP. As a cytotoxic compound will suppress growth and decrease the number of cells, the concentration of ATP will decrease, and less light signal will be detected in the well.
Assay Protocol Summary: 1,000 cells in 4 uL of media were dispensed into white, solid bottom 1536-well plates using a Multidrop Combi (Thermo Scientific). The Assay plates were incubated for 16 hours at 37 C with 5% CO2 in assay plates, followed by the addition of 23 nL of DMSO or drug dissolved in DMSO. Each compound was assayed in five concentrations (0.092, 0.46, 2.3, 11.5, and 57.5 uM), using the automated Wako 1536 Pin Tool workstation and incubated at 37 C with 5% CO2 48 hours. 4 uL of ATPlite, the ATP monitoring reagent, was then added to the each well of the assay plates using the Multidrop Combi reagent dispenser followed by incubation for 15 minutes at room temperature. The resulting luminescence was measured using the ViewLux plate reader.

SMILES	outcome
C[C@@H](c1ncncc1F)C(O)(Cn1cncn1)c1ccc(F)cc1F (stereo not given in full)	inactive
CCOc1cc(NC(C)=O)ccc1C(=O)OC	inactive
CCCNC(C)(C)COC(=O)c1ccccc1	inactive
CCCNC(C)C(=O)Nc1c(C)csc1C(=O)OC (stereo not given)	inactive
CCS(=O)(=O)CCn1c([N+](=O)[O-])cnc1C	inactive
O=c1[nH]cnc2nc[nH]c12	inactive
NNC(=O)CP(=O)(c1ccccc1)c1ccccc1	inactive
Cc1ccc(C(C)C)c(O)c1	inactive
O=C(CCBr)N1CCN(C(=O)CCBr)CC1	inactive
NNc1nnc(NN)c2ccccc12	inactive
O=C(O)CCC(=O)O	inactive
O=C(O)c1cc(=O)c2ccccc2o1	inactive
O=C(/C=C/c1ccc(O)c(O)c1)O[C@@H]1C[C@@](OC(=O)/C=C/c2ccc(O)c(O)c2)(C(=O)O)C[C@@H](O)[C@@H]1O	inactive
CC1(c2ccccc2)OC(C(=O)O)=CC1=O (stereo not given)	inactive
CC[N+](C)(CC)CCOC(=O)C1c2ccccc2Oc2ccccc21	inactive
CC1CCc2cc(F)cc3c(=O)c(C(=O)O)cn1c23 (stereo not given)	inactive
CC(=O)OC[C@H]1O[C@@](COC(C)=O)(O[C@H]2O[C@H](COC(C)=O)[C@@H](OC(C)=O)[C@H](OC(C)=O)[C@H]2OC(C)=O)[C@@H](OC(C)=O)[C@@H]1OC(C)=O	inactive
NC(N)=NS(=O)(=O)c1ccc(N)cc1	inactive
O=C1C(c2[nH]c3ccccc3c2O)=Nc2ccccc21	inactive
COc1cc(O)cc(O)c1	inactive

SMILES	outcome
C[C@H]1COc2c(C3(N)CC3)c(F)cc3c(=O)c(C(=O)O)cn1c23	inactive
O=C1c2cccc(O)c2C(=O)c2c(O)cccc21	inactive
C=CCSCC1Nc2cc(Cl)c(S(N)(=O)=O)cc2S(=O)(=O)N1 (stereo not given)	inactive
CCOC(=O)OC(C)OC(=O)[C@@H]1N2C(=O)[C@@H](NC(=O)[C@H](N)c3ccccc3)[C@H]2SC1(C)C (stereo not given in full)	inactive
NS(=O)(=O)c1cc(C2(O)NC(=O)c3ccccc32)ccc1Cl (stereo not given)	inactive
CC(=O)Nc1ccccc1	inactive
CC(C)NC[C@@H](O)COc1ccc(CC(N)=O)cc1	inactive
CC(=O)NS(=O)(=O)c1ccc(N)cc1	inactive
CN1CCN(C(=O)C2CCCCC2)CC1	inactive
Cc1onc(-c2ccccc2)c1-c1ccc(S(N)(=O)=O)cc1	inactive
O=C(NCC(O)CO)c1c(I)c(C(=O)NCC(O)CO)c(I)c(N(CCO)C(=O)CO)c1I (stereo not given)	inactive
CC(CSC(=O)c1ccccc1)C(=O)N1C[C@@H](Sc2ccccc2)C[C@H]1C(=O)O (stereo not given in full)	inactive
COc1ccccc1Oc1c(NS(=O)(=O)c2ccc(C(C)(C)C)cc2)nc(-c2ncccn2)nc1OCCO	inactive
COc1ccc(C(=O)N2CCN(CC(=O)N3CCOCC3)CC2)cc1	inactive
O=C(/C=C/c1ccccc1)OCc1ccccc1	inactive
CCCCCC(C)N (stereo not given)	inactive
C[C@@H](N)C(=O)O	inactive
COc1ccc(-c2cc(=O)c3c(O)cc(O[C@@H]4O[C@H](CO[C@@H]5O[C@@H](C)[C@H](O)[C@@H](O)[C@H]5O)[C@@H](O)[C@H](O)[C@H]4O)cc3o2)cc1O	inactive
CC(=O)N(CC(O)CO)c1c(I)c(C(=O)NCC(O)CO)c(I)c(C(=O)NCC(O)CO)c1I (stereo not given)	inactive
CCN[C@H]1CN(CCCOC)S(=O)(=O)c2sc(S(N)(=O)=O)cc21	inactive
